Laboratory results published in article PMC5540273 (PLoS ONE, 2017).

What was measured:
Settings in all cases: concentration: 1 μM, replicates: in singlicate; n = 1
MTOR = tested on: MTOR
MUSK = tested on: MUSK
MYLK2 = tested on: MYLK2
MYLK4 = tested on: MYLK4
MYLK = tested on: MYLK
MYO3A = tested on: MYO3A
MYO3B = tested on: MYO3B
NDR1 = tested on: T1, NDR1
T1 construct: gene STK38

NDR2 = tested on: NDR2
NEK10 = tested on: NEK10
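Also: KINOMEscan kinase panel screen.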

Compound	%Inh (MTOR) [%]	%Inh (MUSK) [%]	%Inh (MYLK2) [%]	%Inh (MYLK4) [%]	%Inh (MYLK) [%]	%Inh (MYO3A) [%]	%Inh (MYO3B) [%]	%Inh (NDR1) [%]	%Inh (NDR2) [%]	%Inh (NEK10) [%]
O=C(O)C(F)(F)F.O=C(O)C(F)(F)F.O=c1[nH]ccc2nc(N[C@@H]3CCCNC3)nc(Nc3ccc(S(=O)(=O)N4CCOCC4)cc3)c12 [GSK2177277]	9	98.2	33	91.3	96.9	52	0	97.4	74	93.6
COc1cccc(C(=O)Nc2cccc(Oc3ccc4nc(NC(=O)C5CC5)cn4n3)c2)c1	0	0	0	0	33	14	0	19	10	0
CN1CCN(CCCNc2nccc(-c3c(-c4ccc(F)cc4)nn4cc(C(F)(F)F)ccc34)n2)CC1 [GW621581]	0	0	8	0	0	0	0	10	0	10
C[C@@H](Oc1cc(-n2cnc3cc(-c4ccnc(NCCS(C)(=O)=O)c4)ccc32)sc1C(N)=O)c1ccccc1Cl [GSK907232]	2	30	53	2	10	13	0	0	0	0
CC(C)c1nc(-c2cccc(NS(=O)(=O)c3c(F)cccc3F)c2F)c(-c2ccnc(Nc3ccc(N4CCOCC4)nc3)n2)s1 [GSK2008607]	10	10	0	0	18	78	65	62	65	0
CC(=O)Nc1nc2cnc(Nc3cc(NC(=O)c4cccc(C5(C#N)CC5)c4Cl)ccc3C)nc2s1	4	12	0	0	0	0	0	0	0	1
CN1CCN(Cc2cccc(-c3ccc4c(Nc5ccc(Oc6ccccc6)cc5)ccnc4c3)c2)CC1 [GW578342]	15	17	0	0	13	28	0	14	25	0
Fc1ccc(-c2ncn(C3CCNCC3)c2-c2ccnc(Oc3ccc(-c4ccccc4)cc3)n2)cc1 [SB-245391]	0	40	0	21	16	24	17	31	13	0
Clc1ccc(-c2nn3ncccc3c2-c2ccnc(Nc3ccc4c(c3)OCCO4)n2)cc1 [GW829116]	0	0	0	0	0	7	1	34	8	0
O=c1[nH]cc(-c2ccc(N3CCOCC3)cc2)c2sc(-c3cn[nH]c3)cc12 [GSK2276055]	8	0	3	48	18	53	0	30	29	0
COc1ccc(Nc2nccc(N3CCC(NC(=O)Nc4cccc(OC)c4)C3)n2)cc1 (stereo not shown) [GSK1379742]	10	8	14	0	2	0	0	0	0	0
Cc1occc1-c1ncc(OC[C@@H](N)Cc2c[nH]c3ccccc23)cc1-c1ccc2[nH]nc(C)c2c1.O=C(O)C(F)(F)F [GSK682037]	7	7	21	0	29	75	38	30	0	4
O=C(Nc1ccccc1F)NC1CCN(c2ccnc(Nc3ccc(F)cc3)n2)CC1 [GSK1379800]	17	3	16	10	8	37	0	7	0	5
COc1cc(Nc2ncc3c(C)nc(-c4cc5ccccc5[nH]4)n3n2)cc(OC)c1OC [GW869516]	14	47	0	39	0	0	0	10	0	0
COc1ccc(CNC(=O)NC2CCN(c3ccnc(Nc4ccc(F)cc4)n3)CC2)cc1 [GSK1379788]	18	0	0	5	5	40	0	7	16	3
Nc1ncc(-c2ccc3nccc(-c4ccncc4)c3c2)cc1S(=O)(=O)N1CCOCC1 [GSK1627798]	99.3	0	0	0	20	0	0	6	0	16
